The record followed here is PubChem BioAssay (Tox21).

Where “and” joins values, the source holds several entries; their conditions need not be identical. Identical values can stand only once. Results filed as inconclusive are left out. Where a structure was tested more than once in an assay, its records may differ in their call. Calls of active or inactive are those of the source. Unless noted, calls follow the shape of the full dose curve.

Assay [1] in a line: Nuclear factor erythroid 2-related factor 2/antioxidant responsive element (Nrf2/ARE) small molecule agonists: qHTS cell viability counter screen in human keratinocytes (AID 1919968; active = well fitted curve in the direction sought with a large enough effect in the repeat runs; an effect the other way counts as inactive or inconclusive; also: nearly all actives have a fitted effect of over 55% in size). In short, it runs like this:
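Viability counter-screen: KeratinoSens reporter cells, DMSO-delivered compounds, 23 h at 37 C, CellTiter-Fluor fluorescence.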
A general note: In qHTS, concentration-response curves come from the screen itself.

A short description of assay [2]: Nuclear factor erythroid 2-related factor 2/antioxidant responsive element (Nrf2/ARE) small molecule agonists: luciferase reporter gene qHTS assay in human keratinocytes (AID 1919969). Also: nearly all actives have a fitted effect of over 35% in size. Background: In a reporter assay the amount or activity of a reporter protein is the signal.
The target in assay [3] is Gonadotropin-releasing hormone receptor (Homo sapiens) (UniProt P30968). Put plainly: Human gonadotropin-releasing hormone receptor (GnRHR) small molecule agonists, calcium flux assay in GnRHR-HEK293 cells (AID 1920063). Also: nearly all actives have a fitted effect of over 35% in size. In short, it runs like this:
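Tox21-format agonist screen using human GnRHR-expressing HEK293 cells and a fluorescent calcium dye; kinetic 3-min fluorescence reading after compound addition, 15-point concentration series run in triplicate.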
For orientation: Calcium assays in cells follow changes in intracellular calcium, usually with a dye or a luminescent sensor.

Assay [4] has as its target KiSS-1 receptor (Homo sapiens) (UniProt Q969F8). Put plainly: Human kisspeptin (KISS1R) small molecule agonists, calcium flux assay in KISS1R-HEK293 cells (AID 1920064; active = well fitted curve in the direction sought with a large enough effect in the repeat runs; an effect the other way counts as inactive or inconclusive). Put shortly: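 Intracellular calcium mobilization in KISS1R-HEK293 cells was recorded by fluorescence (Ex/Em 480/540) for 3 min following compound addition to cells pre-loaded 1 h with calcium dye.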
Assay [5] in a line: G protein-coupled receptor (GPCR) small molecule agonists, calcium flux assay: HEK293 wild type cell line counter screen (AID 1920065). In short, it runs like this:
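In this agonist-mode screen, ATP is the positive control and DMSO the vehicle. Cells grow 18 h before a 1 h dye incubation at 37 C; signal is taken at Ex/Em 480/540 over 3 min.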

The nature of assay [6]: p53 small molecule agonists, cell-based qHTS assay with human liver microsomes (AID 1963577). Put shortly:
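Compounds act here after metabolic activation: human liver microsomes and NADPH, both at 0.5 mg/mL final, were co-added to p53RE-bla cells. Incubation ran 16 h at 37 C, followed by LiveBLAzer detection.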

Assay [7] in a line: p53 small molecule agonists, cell-based qHTS assay with rat liver microsomes (AID 1963578). In short, it runs like this:
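Read-out is beta-lactamase reporter fluorescence (LiveBLAzer, 2 h, room temperature, dark) in p53RE-bla cells treated 16 h at 37 C with compound, rat liver microsomes and NADPH, both 0.5 mg/mL final.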

The nature of assay [8]: p53 small molecule agonists, cell-based qHTS assay with human liver microsomes: qHTS cell viability counter screen (AID 1963579). Also: nearly all actives have a fitted effect of over 45% in size. In short, it runs like this: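 Cells carrying the p53 response-element beta-lactamase reporter are treated for 16 h at 37 C with test compounds in the presence of human liver microsomes and NADPH (both 0.5 mg/mL final); ATP-based CellTiter-Glo luminescence then reports viability.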

Assay [9] in a line: p53 small molecule agonists, cell-based qHTS assay with rat liver microsomes: qHTS cell viability counter screen (AID 1963580). Also: nearly all actives have a fitted effect of over 45% in size. In short, it runs like this:
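In HCT-116 cells carrying a p53 response element-bla reporter, compounds were metabolically activated in situ by rat liver microsomes with NADPH over 16 h. Cell ATP content then served as the cytotoxicity measure.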

The nature of assay [10]: p53 small molecule agonists, cell-based qHTS assay: qHTS cell viability counter screen (AID 1963581). Also: nearly all actives have a fitted effect of over 45% in size. In short, it runs like this:
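Compounds are pinned onto HCT-116 p53RE-bla cells and left 16 h at 37 C. Following the reporter FRET read, ATP is quantified by CellTiter-Glo luminescence after 30 min at room temperature.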

Assay [11] in a line: p53 small molecule agonists, cell-based qHTS assay (AID 1963582; active = well fitted activation curve with a large enough effect in the signal ratio in the repeat runs, not every such curve was filed as active; the % refers to the signal ratio). Put shortly:
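Agonist activity was scored from beta-lactamase FRET fluorescence in p53RE-bla cells treated 16 h at 37 C with compounds in DMSO, substrate incubation being 2 h at room temperature.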

In assay [12] the target is 5-hydroxytryptamine receptor 2A (Homo sapiens) (UniProt P28223). Put plainly: 5-hydroxytryptamine receptor 2A (HTR2A) small molecule antagonists, cell-based qHTS assay (AID 1963586). Also: nearly all actives have a fitted effect of over 45% in size. Also: potency is read from the fitted curve at half-maximal effect. Put shortly: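 Antagonist-mode intracellular calcium assay: DOI (4 nM) added after 5 min compound pre-incubation at room temperature to dye-loaded HTR2A-CHO cells. Fluorescence followed for 3 min, sampled every second.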
5-hydroxytryptamine receptor 2A (Homo sapiens), sequence (P28223 whole entry, looked up): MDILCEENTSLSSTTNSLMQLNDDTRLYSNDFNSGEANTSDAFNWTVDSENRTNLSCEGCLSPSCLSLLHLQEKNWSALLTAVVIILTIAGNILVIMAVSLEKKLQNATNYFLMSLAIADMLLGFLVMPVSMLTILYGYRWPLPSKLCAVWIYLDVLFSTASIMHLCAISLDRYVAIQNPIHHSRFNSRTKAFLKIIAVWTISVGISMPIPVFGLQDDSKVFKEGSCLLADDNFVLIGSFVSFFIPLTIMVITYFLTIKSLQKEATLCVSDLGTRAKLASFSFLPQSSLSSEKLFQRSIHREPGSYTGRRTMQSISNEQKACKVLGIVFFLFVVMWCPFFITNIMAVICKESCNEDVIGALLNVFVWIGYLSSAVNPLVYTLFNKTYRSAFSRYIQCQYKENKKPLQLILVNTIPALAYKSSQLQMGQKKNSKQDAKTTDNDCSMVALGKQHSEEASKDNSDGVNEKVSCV

The target is the same in assay [13]. Put plainly: 5-hydroxytryptamine receptor 2A (HTR2A) small molecule agonists, cell-based qHTS assay (AID 1963587). Also: nearly all actives have a fitted effect of over 30% in size. In short, it runs like this:
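HTR2A-CHO cells, plated 18 h at 37 C/5% CO2, dye-loaded 1 h at 37 C; compounds in DMSO added by pin tool (agonist mode). Intracellular calcium flux read as kinetic fluorescence on FDSS over 2 min at 1 s intervals.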

The target of assay [14] is Muscarinic acetylcholine receptor M1 (Homo sapiens) (UniProt P11229). In words: Cholinergic receptor muscarinic 1 (CHRM1) small molecule antagonists, cell-based qHTS assay (AID 1963588). Also: nearly all actives have a fitted effect of over 40% in size. In short, it runs like this: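 CHRM1-CHO calcium-flux assay, antagonist mode. Cells were seeded 18 h, dye-loaded 1 h at 37 C and given compound for 5 min at RT, then acetylcholine was added at 50nM. FDSS fluorescence was read 3 min; 15 concentrations, three runs.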
Muscarinic acetylcholine receptor M1 (Homo sapiens), sequence (P11229 whole entry, looked up): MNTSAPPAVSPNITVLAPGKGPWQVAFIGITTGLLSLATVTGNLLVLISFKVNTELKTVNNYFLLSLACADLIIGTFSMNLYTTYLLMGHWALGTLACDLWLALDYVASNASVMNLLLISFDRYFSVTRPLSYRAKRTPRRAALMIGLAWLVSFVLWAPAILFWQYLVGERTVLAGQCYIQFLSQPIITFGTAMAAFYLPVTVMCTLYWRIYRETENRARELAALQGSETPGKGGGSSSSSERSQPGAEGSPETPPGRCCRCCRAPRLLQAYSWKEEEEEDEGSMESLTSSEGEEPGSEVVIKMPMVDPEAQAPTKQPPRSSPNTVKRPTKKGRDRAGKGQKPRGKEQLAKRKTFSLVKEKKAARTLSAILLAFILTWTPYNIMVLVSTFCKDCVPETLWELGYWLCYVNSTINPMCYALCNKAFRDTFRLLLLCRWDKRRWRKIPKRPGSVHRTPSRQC

The target is the same in assay [15]. Put plainly: Cholinergic receptor muscarinic 1 (CHRM1) small molecule agonists, cell-based qHTS assay (AID 1963589). Also: nearly all actives have a fitted effect of over 35% in size. In short, it runs like this:
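Stable CHRM1-CHO cells (human receptor) were incubated 18 h, dye-loaded for 1 h at 37 C and exposed to test compounds for agonist activity, with calcium-dependent fluorescence followed kinetically.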

Assay [16] can be described thus: cAMP Responsive Elements (CRE) small molecule agonists, cell-based qHTS assay (AID 1963590). Put shortly: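 FRET-based beta-lactamase readout (LiveBLAzer B/G, 2 h RT) quantified CRE activation in HEK 293T CRE-bla cells after 3 h treatment with DMSO-dissolved compounds.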
A short description of assay [17]: cAMP Responsive Elements (CRE) small molecule antagonists, cell-based qHTS assay (AID 1963591; active = well fitted inhibition curve with a large enough effect in the signal ratio in the repeat runs, not every such curve was filed as active; the % refers to the signal ratio). In short, it runs like this:
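qHTS in CRE-bla HEK 293T cells: compound in DMSO, then 0.25 uM NKH477 (final), 3 h at 37 °C/5% CO2; beta-lactamase FRET read-out after 2 h substrate incubation.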

Assay [18] addresses Beta-2 adrenergic receptor (Homo sapiens) (UniProt P07550). Put plainly: Adrenergic beta2 receptor (ADRB2) small molecule antagonists, cell-based qHTS assay (AID 1963592). Also: series mostly up to about 92 µM; nearly all actives have a fitted effect of over 50% in size. Put shortly:
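Cells (CHO, stable ADRB2 overexpression) incubated 18-20hr at 37C; compounds added from DMSO; agonist mix (1nM isoproterenol, 100uM IBMX, 25uM Ro-20-1724) added; 0.5hr RT; d2-cAMP and anti-cAMP-cryptate added; 1hr RT; 665/615 nm read.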

For assay [19] the target is unchanged. Put plainly: Adrenergic beta2 receptor (ADRB2) small molecule agonists, cell-based qHTS assay (AID 1963593).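 Also: CHO cells stably overexpressing human ADRB2.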 Put shortly:
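CHO cells stably over-expressing ADRB2 were plated overnight at 37C, then dosed with compounds plus a stimulation mix containing 100uM IBMX and 25uM Ro-20-1724 for 0.5hr at room temperature. cAMP was measured by HTRF competition, 1hr.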

Assay [20] has as its target D(2) dopamine receptor (Homo sapiens) (UniProt P14416). Put plainly: Dopamine D2 receptor (DRD2) small molecule agonists, cell-based qHTS assay (AID 1963594). Also: nearly all actives have a fitted effect of over 35% in size. Put shortly: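 HEK293 cells stably expressing DRD2 were cultured 24 h at 37 C, then given Ro20-1724 (0.1 mM final) and compounds for 10 min at room temperature. NKH477 (200nM) was then added for 30 min. cAMP was read by HTRF.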

D(2) dopamine receptor (Homo sapiens), sequence (P14416 whole entry, looked up): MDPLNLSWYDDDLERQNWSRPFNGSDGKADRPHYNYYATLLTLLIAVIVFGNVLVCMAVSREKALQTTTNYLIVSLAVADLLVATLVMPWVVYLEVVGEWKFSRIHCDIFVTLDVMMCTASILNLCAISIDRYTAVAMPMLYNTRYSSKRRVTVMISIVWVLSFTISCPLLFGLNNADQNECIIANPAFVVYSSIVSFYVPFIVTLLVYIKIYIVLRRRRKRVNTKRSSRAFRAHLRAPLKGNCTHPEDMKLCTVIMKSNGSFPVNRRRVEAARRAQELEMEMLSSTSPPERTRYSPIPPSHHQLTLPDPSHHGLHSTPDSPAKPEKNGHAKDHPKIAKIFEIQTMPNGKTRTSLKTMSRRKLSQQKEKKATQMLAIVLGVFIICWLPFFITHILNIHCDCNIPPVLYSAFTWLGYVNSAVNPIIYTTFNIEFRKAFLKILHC
Beta-2 adrenergic receptor (Homo sapiens), sequence (P07550 whole entry, looked up): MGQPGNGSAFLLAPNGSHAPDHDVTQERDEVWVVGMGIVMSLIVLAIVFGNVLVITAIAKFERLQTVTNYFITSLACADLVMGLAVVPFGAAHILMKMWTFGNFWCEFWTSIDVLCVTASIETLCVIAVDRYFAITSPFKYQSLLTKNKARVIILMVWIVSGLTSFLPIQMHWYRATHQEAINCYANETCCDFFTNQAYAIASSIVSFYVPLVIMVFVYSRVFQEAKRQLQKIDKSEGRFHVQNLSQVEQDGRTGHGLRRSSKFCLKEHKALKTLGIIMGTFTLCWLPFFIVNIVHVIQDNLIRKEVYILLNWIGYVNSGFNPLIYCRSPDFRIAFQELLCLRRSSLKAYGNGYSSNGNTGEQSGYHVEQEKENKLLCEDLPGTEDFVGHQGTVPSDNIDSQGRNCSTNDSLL
Gonadotropin-releasing hormone receptor (Homo sapiens), sequence (P30968 whole entry, looked up): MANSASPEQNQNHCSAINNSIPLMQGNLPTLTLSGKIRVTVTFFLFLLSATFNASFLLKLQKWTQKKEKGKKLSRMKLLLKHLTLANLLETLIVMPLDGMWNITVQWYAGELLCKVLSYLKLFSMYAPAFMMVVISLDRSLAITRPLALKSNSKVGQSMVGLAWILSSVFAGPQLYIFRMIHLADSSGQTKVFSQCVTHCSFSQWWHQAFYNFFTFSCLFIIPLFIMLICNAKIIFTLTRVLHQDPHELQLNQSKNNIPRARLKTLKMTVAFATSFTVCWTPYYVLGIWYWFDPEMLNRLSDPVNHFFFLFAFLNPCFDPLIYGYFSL
KiSS-1 receptor (Homo sapiens), sequence (Q969F8 whole entry, looked up): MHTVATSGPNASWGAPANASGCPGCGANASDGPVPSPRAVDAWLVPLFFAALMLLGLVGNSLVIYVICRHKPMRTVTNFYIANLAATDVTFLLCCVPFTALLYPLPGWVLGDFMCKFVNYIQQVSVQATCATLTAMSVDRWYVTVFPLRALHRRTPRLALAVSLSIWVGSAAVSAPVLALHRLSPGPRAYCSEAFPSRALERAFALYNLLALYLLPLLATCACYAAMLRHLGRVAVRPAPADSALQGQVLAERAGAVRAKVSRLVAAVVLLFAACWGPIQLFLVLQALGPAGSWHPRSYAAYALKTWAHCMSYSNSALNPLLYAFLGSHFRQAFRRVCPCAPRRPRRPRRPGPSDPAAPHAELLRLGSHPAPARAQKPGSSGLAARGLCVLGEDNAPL

For `O=S(=O)(O)c1ccc2cc(O)c(S(=O)(=O)O)cc2c1`, the Potency entry in [1], in [2], in assay [3], in assay [4], in assay [5] and in [6] was “inactive” throughout. Further, the Potency result in assay [7], in assay [8], in [9], in assay [10], in assay [11] and in [12] was “inactive” in each case. The Potency entry in [13], in [14], in assay [15], in assay [16], in assay [17] and in assay [18] was “inactive” throughout. Besides, the Potency entry in assay [19] and in [20] was “inactive” each time.

For `CCCc1ccc(O)cc1`, the Potency entry in [1], in assay [2], in assay [3], in [4], in assay [5] and in [6] was “inactive” throughout. The Potency result in [7], in [8], in assay [9], in [10], in assay [11] and in assay [12] was “inactive” throughout. Also, the Potency result in assay [13], in assay [14], in assay [15], in assay [16], in [17] and in [18] was “inactive” in each case. Moreover, the Potency entry in [19] and in assay [20] was “inactive” in each case.

Regarding `CC(C)(CC(=O)O)C(=O)O`, the Potency result in assay [1], in assay [2], in assay [3], in [4], in [5] and in [6] was “inactive” in each case. Further, the Potency entry in assay [7], in [8], in [9], in assay [10], in [11] and in assay [12] was “inactive” in each case. Also, the Potency entry in assay [13], in assay [14], in [15], in [16], in [17] and in [18] was “inactive” each time. The Potency result in [19] and in [20] was “inactive” throughout.

Take `Cc1ccc(NC(=O)N(C)C)cc1NC(=O)N(C)C`: the Potency result in assay [1], in assay [2], in [3], in [4], in [5] and in [6] was “inactive” each time. Also, the Potency result in assay [7], in assay [8], in assay [9], in [10], in assay [11] and in assay [12] was “inactive” throughout. Further, the Potency entry in assay [13], in assay [14], in [15], in assay [16], in assay [17] and in assay [18] was “inactive” in each case. In addition, the Potency result in assay [19] and in assay [20] was “inactive” in each case.

On to `C=CC(O)CCCCC` (stereo not given), for which the Potency result in [1], in assay [2], in assay [3], in assay [4], in [5] and in assay [6] was “inactive” in each case. The Potency result in assay [7], in assay [8], in assay [9], in assay [10], in assay [11] and in assay [12] was “inactive” in each case. Moreover, the Potency entry in assay [13], in [14], in assay [15], in assay [16], in assay [17] and in assay [18] was “inactive” each time. In addition, the Potency result in [19] and in [20] was “inactive” throughout.

For the compound `Cc1ccc(N(C)C)cc1`, the Potency entry in assay [1], in [2], in assay [3], in [4], in [5] and in assay [6] was “inactive” each time. Further, the Potency entry in assay [7], in assay [8], in assay [9], in assay [10], in assay [11] and in [13] was “inactive” throughout. Moreover, the Potency result in assay [14], in [15], in [16], in assay [17], in [18] and in assay [19] was “inactive” each time. Moreover, the Potency result in assay [20] is “inactive”. In assay [12], the Potency result was “inactive and 133 nM (active)”.

As to `CC1(C)[C@H]2CC[C@]1(C)[C@H](O)C2`, the Potency entry in [1], in assay [2], in assay [3], in [4], in assay [5] and in [6] was “inactive” in each case. Further, the Potency entry in assay [7], in [8], in assay [9], in assay [10], in assay [11] and in assay [12] was “inactive” each time. Moreover, the Potency result in assay [13], in assay [14], in [15], in [16], in [17] and in assay [18] was “inactive” each time. In addition, the Potency result in assay [19] and in assay [20] was “inactive” in each case.
